Most compounds without a hit are left out; they make up all but 4.6% or so of the library.
DAX1 inh-1: DAX1 (NR0B1) inhibition, primary screen; HEK293T StAR-luciferase reporter, SF-1/DAX-1 repression relief; inhibition, % at 6.8 µM; 370,000 compounds, 1.1% hits; AID 652010;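 active = inhibition above the mean over all tested compounds plus 3 SD, cut at about 3.6% in these data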;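 also: 0% = DAX-1 cells with DMSO and 100% = cells lacking DAX-1 with DMSO; higher inhibition means more luminescence from relief of DAX-1 repression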
ssDAF12 agonist: activators of S. stercoralis DAF-12 nuclear receptor; HEK293 ssDAF-12/GRIP1 lit1-tk-luc reporter, luminescence; % of 3 µM dafachronic acid response; activation, % at 6.8 µM; 370,000 compounds, 1% hits;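 active = activation above the mean over all tested compounds plus 3 SD, cut at about 0.9% in these data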;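 also: 0% = DMSO-only wells and 100% = 3 µM delta7-dafachronic acid wells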
Wee1 stabilizer: blocks degradation of human Wee1 kinase; HeLa Luc-Wee1K328M stability, luciferase luminescence; 100% = proteasome inhibitor MG132 effect; P30291; reporter increase, % at 5 µM; 220,000 compounds, 1.2% hits;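 active = activation above the mean of all tested compounds plus 3 SD, set per screening run, cut at about 8.8% in these data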;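 also: cells exposed to compound for 20 h before luminescence read; 0% = DMSO alone and 100% = MG132 at 30 µM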
DAX1 inh-2: inhibits human nuclear receptor DAX1; P51843; HEK293 Gal4-DAX1 luciferase reporter, luminescence; inhibition, % at 6.75 µM; 340,000 compounds, 0.99% hits; AID 504766;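 active = inhibition above the mean over all tested compounds plus 3 SD, cut at about 4.2% in these data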;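 also: 0% = DAX1-transfected cells with DMSO and 100% = empty-vector control cells with DMSO; inhibition shows as a rise in luminescence from relieved DAX1 repression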
Target sequence (P51843 207-470 limits assumed): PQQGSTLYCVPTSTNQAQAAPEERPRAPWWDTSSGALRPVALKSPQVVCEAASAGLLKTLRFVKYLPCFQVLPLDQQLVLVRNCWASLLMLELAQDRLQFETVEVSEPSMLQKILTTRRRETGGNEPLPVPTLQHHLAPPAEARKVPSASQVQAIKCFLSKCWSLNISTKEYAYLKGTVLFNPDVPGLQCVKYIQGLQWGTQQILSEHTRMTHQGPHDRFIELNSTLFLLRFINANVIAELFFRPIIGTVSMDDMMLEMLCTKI
hgDAF12 agonist: hgDAF-12 agonism, primary luciferase screen; HEK293 GAL4-hgDAF12 UAS-luciferase reporter, agonist luminescence; normalized to butyrate control; activation, % at 6.8 µM; 370,000 compounds, 1.8% hits; AID 687014;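 active = activation above a cutoff set at the mean of all screened compounds plus 3 SD, cut at about 10% in these data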;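 also: 0% = DMSO wells and 100% = sodium butyrate wells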
hcDAF12 agonist: activators of H. contortus DAF-12 nuclear receptor | HEK293 hcDAF-12 lit1-tk-luc reporter, luminescence; 0% DMSO, 100% Δ7-dafachronic acid | 370,000 compounds, 1.4% hits | activation, % at 6.8 µM | AID 652067;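 active = activation above the mean of all tested compounds plus 3 SD, cut at about 5.5% in these data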;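 also: 100% = response to 3 µM Δ7-dafachronic acid high control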
Numbers without * were called inactive; · = no result given.

SMILES	DAX1 inh-1	ssDAF12 agonist	Wee1 stabilizer	DAX1 inh-2	hgDAF12 agonist	hcDAF12 agonist
c1ccc(CSCc2cn3ccccc3n2)cc1	1.5	-0.2	0.9	1.6	12.7*	2.8
CC(C)COc1ccc(-c2nnc(-c3ccco3)o2)cc1	3.7*	0.8	0.1	-0.1	10.0	4.5
O=C(O)/C(=C\c1ccc(-c2ccccc2[N+](=O)[O-])o1)c1ccccc1	0.1	0.9*	·	2.4	3.9	5.7*
COc1ccc(-c2ccnc3ncnn23)cc1	0.2	-0.9	-2.0	0.2	-2.5	-0.8
O=C(Nc1ccc(Cl)cn1)c1cccc(OCc2ccccc2)c1	0.7	-1.1	·	0.3	2.7	-1.6
O=C1NC(=Nc2ccc(Cl)cc2)SC1Cc1cc(Cl)ccc1Cl (centres undefined)	0.0	-1.6	9.0*	-0.9	0.9	-1.6
Cc1ccc(SCc2cn3ccccc3n2)cc1	1.4	0.8	9.3*	0.1	10.4	1.6
N#Cc1cc2c(nc1SCC(=O)Nc1nccs1)CCCCC2	7.7*	1.0*	3.7	2.2	21.1*	11.4*
CC(=O)N1CCN(C(=O)CNC(=O)c2ccc(Br)o2)CC1	-0.1	-0.8	·	1.1	-2.1	-1.1
Cc1ccccc1OCCCc1c(C)n[nH]c1C	-1.0	-1.5	-0.8	-1.4	-4.3	-2.7
Cc1ccc(CONC(=O)c2cccc([N+](=O)[O-])c2)cc1	-1.3	-1.5	·	4.7*	3.4	-1.2
Cn1cc([N+](=O)[O-])c(C(=O)Nc2sc3c(c2C#N)CCC3)n1	-0.8	-1.2	·	-1.4	-1.7	-2.6
CC(C)c1ccccc1NC(=O)[C@@H]1CCCN1S(=O)(=O)c1cccc2cccnc12	·	-1.5	·	·	-4.3	-2.4
COC(=O)c1ccc(NC(=O)Nc2ccc(F)cc2F)cc1	0.0	-1.5	1.5	-0.1	13.2*	-1.0
COc1ccc(/C=C2/CN(Cc3ccc(OC)cc3OC)C3=N[C@H](c4ccccc4)CC(=O)N32)cc1	-0.8	-1.2	·	·	0.5	-2.6
Cc1ccc(S(=O)(=O)N2C(=O)CCC2C(=O)O/N=C(\N)c2ccc([N+](=O)[O-])cc2)cc1 (centres undefined)	1.0	-0.7	·	0.2	0.1	-1.7
COc1ccc(-c2cc(-c3ccccc3)c(-c3ccccc3)nn2)cc1	0.8	0.1	·	·	5.5	3.4
CC(=O)Nc1ccc(/C(C)=N/NC(=O)c2ccc(F)cc2)cc1	-0.1	-1.1	3.4	0.2	5.4	-0.9
CC1(C(=O)O)CCCN1C(=O)c1ccco1 (centres undefined)	0.2	-1.0	·	·	-2.9	0.1
CCOC(=O)c1c(C)[nH]c(C)c1C(=O)CN1C(=O)NC(CC(C)C)C1=O (centres undefined)	·	·	9.4*	0.4	·	·
C[C@H]1[C@@H](NC(=O)c2ccc(Cl)cc2)CC[C@@]23CCCN2C(=O)CCC[C@@H]13	·	-1.5	·	·	3.0	-1.9
CCCc1nnc(NC(=O)C2CCN(C(=O)c3ccco3)CC2)s1	0.0	-1.2	·	0.3	0.6	-1.0
N#Cc1ccc(-c2nc3ccc(Br)cn3c2Cc2ccsc2)cc1	0.7	-1.2	·	·	4.6	-0.9
Clc1cccc(Cc2c(-c3cccc(Br)c3)nc3c4ccccc4ccn23)c1	1.2	-0.5	·	·	2.6	6.1*
CC(C)CC(NC(=O)c1ccccc1)C(=O)OCC(=O)Nc1ccc(S(N)(=O)=O)cc1 (centres undefined)	-0.1	-2.4	1.3	4.5*	2.1	-1.5
FCCCOc1ccc(-c2ccnc3ncnn23)cc1	-0.5	-1.2	-2.1	5.2*	-1.4	-0.8
O=[N+]([O-])c1cccc(OCCCN2CCC(C(O)(c3ccccc3)c3ccccc3)CC2)c1	-0.5	-1.7	·	·	0.8	-1.4
O=C(Nc1ccc2c(c1)OCO2)Nc1ccc(Cl)cc1Cl	1.2	-1.1	4.9	-0.7	6.7	0.6

Assay outcomes (PubChem)
